Tested on: Mast/stem cell growth factor receptor Kit (Homo sapiens), P10721 [V560G]
Conditions: at 0.1 µM

Chain of Mast/stem cell growth factor receptor Kit (Homo sapiens), P10721 [V560G] (P10721 whole entry V560G): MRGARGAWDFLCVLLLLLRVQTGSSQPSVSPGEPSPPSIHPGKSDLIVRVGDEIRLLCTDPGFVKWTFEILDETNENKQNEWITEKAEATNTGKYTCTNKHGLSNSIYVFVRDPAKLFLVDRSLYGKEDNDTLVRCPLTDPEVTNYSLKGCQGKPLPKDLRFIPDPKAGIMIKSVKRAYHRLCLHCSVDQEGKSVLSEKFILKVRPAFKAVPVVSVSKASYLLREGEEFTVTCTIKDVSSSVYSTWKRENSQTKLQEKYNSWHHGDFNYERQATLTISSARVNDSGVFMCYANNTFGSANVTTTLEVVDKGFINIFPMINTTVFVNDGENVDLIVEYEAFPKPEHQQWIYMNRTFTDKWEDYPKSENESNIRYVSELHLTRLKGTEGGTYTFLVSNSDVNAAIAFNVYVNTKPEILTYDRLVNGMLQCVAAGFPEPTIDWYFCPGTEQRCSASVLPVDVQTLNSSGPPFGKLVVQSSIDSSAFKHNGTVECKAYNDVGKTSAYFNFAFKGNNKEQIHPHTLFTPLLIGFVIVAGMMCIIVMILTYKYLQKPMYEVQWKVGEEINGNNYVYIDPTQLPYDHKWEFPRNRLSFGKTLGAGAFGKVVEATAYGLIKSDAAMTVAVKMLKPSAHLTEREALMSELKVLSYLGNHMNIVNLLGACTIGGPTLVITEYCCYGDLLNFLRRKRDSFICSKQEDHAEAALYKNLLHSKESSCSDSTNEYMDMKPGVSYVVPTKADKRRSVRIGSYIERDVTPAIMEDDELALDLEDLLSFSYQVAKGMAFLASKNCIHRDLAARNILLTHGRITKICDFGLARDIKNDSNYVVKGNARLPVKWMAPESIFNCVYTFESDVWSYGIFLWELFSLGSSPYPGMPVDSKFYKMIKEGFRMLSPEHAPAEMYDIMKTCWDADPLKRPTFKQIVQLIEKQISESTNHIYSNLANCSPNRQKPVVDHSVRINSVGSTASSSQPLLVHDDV

Point of comparison: `COC(=O)c1sc(-n2cnc3cc(OC)c(OC)cc32)cc1OCc1ccccc1C(F)(F)F`, inhibition -0.04%. Against it:
- COc1ccc(-c2cc(-c3c[nH]nc3-c3ccccn3)ccn2)cc1 — lower, -1.03%
- CCCN(CCS(C)(=O)=O)Cc1ccc(-c2ccc3ncnc(Nc4ccc(OCc5cccc(F)c5)c(Cl)c4)c3c2)o1 — higher, 1.8%
- FC(F)(F)c1cccc(-c2nn3ncccc3c2-c2ccnc(Nc3ccc4c(c3)OCCO4)n2)c1 — lower, -1%
- CCNC(=O)O[C@H]1CN[C@H](C#Cc2cc3ncnc(Nc4ccc(OCc5cccc(F)c5)c(Cl)c4)c3s2)C1 — higher, 0.45%
- COC(=O)Nc1nc2ccc(S(=O)(=O)c3ccc(NC(=O)Nc4cc(C(F)(F)F)ccc4F)cc3)cc2[nH]1 — lower, -0.14%
- CC(=O)Nc1cccc(C#Cc2cncnc2Nc2ccc(OCc3cccc(F)c3)c(Cl)c2)c1 — higher, 2.26%
- CCOc1ccc2c(-c3ccnc(Nc4cccc(C(F)(F)F)c4)n3)cnn2n1 — lower, -1.27%
- CC(=O)NCc1cccc(C#Cc2cncnc2Nc2ccc(OCc3cccc(F)c3)c(Cl)c2)c1 — higher, 1.82%
- Cc1cccc2c1NC(=O)/C2=N\Nc1ccc(S(N)(=O)=O)cc1 — higher, 2.17%
- COc1ccc(-c2nn3ncccc3c2-c2ccnc(Nc3ccc4c(c3)OCCO4)n2)cc1 — higher, 9.03%
- Fc1ccc(-c2cc(-c3c[nH]nc3-c3ccccn3)ccn2)cc1 — lower, -3.44%
- CCN(CC)S(=O)(=O)c1ccc(OC)c(Nc2ncc(-c3ccccc3)o2)c1 — higher, 7.63%
- COc1cccc(-c2c[nH]c3c(N/N=C/c4ccncc4)ncnc23)c1 — higher, 4.19%
- c1ccc(-c2nc3n(c2-c2ccc4c(c2)OCO4)CCC3)nc1 — lower, -1.47%
- COc1cccc(-n2ncc3c(N/N=C/c4ccc(F)cc4)ncnc32)c1 — lower, -0.37%
- Nc1ncc(-c2cccc(S(N)(=O)=O)c2)c2scc(-c3ccc(F)c(Cl)c3)c12 — higher, 3.89%
- Cc1ccc2c(-c3ccnc(Nc4ccccc4)n3)c(-c3ccc(F)cc3)nn2n1 — higher, 1.13%
- CS(=O)(=O)CCNCc1ccc(-c2ccc3ncnc(Nc4ccc(OCc5ccccc5)c(C(F)(F)F)c4)c3c2)o1 — higher, 1.13%
- NC(=O)c1sc(-n2cnc3ccc(C(F)(F)F)cc32)cc1OCc1ccccc1Br — lower, -0.43%
- CCn1c(-c2nonc2N)nc2ccccc21 — higher, 1.72%
- NS(=O)(=O)c1ccc(Nc2ncc(-c3ccccc3)o2)cc1 — higher, 9.24%
- COc1ccc2[nH]c3c4[nH]c5ccc(OC)cc5c4c4c(c3c2c1)C(=O)NC4=O — higher, 3.53%
- Nc1nc(-c2ccc(F)cc2)c(-c2ccc3ncccc3n2)s1 — higher, 2.59%
- COc1ccc(CNC(=O)c2ccc(-c3cc(-c4nnc(C)o4)ccc3C)cc2)cc1 — higher, 4.68%
- O=C(O[C@H]1CN[C@H](C#Cc2cc3ncnc(Nc4ccc(Cc5ccccc5)cc4)c3s2)C1)N1CCOCC1 — lower, -0.42%
- N#Cc1c(NC(=O)CN2CCOCC2)sc2c1CCCC2 — higher, 2.47%
- Cc1cccc(Nc2ncc(-c3ccccc3)o2)c1 — higher, 6.79%
- O=C(Nc1n[nH]c2cc(-c3ccc(F)cc3)ccc12)C1CC1 — lower, -2.61%
- Cc1ccc(O)cc1Nc1ccnc2cc(-c3ccccn3)ccc12 — higher, 3.25%
- CCc1nn2ncccc2c1-c1ccnc(NC2CC2)n1 — higher, 0.78%
- CCn1cc(-c2ccnc3[nH]ccc23)c(-c2cccc(NC(=O)Nc3ccc(OCc4ccccc4)cc3)c2)n1 — lower, -1.87%
- COc1cc2c(cc1Nc1nc(Nc3ccsc3C(N)=O)c3cc[nH]c3n1)N(C(=O)CN(C)C)CCC2(C)C — higher, 5.02%

Tested on: Mast/stem cell growth factor receptor Kit (Homo sapiens), P10721 [V560G]
Conditions: at 1 µM

Point of comparison: `Fc1ccc(-c2cc(-c3c[nH]nc3-c3ccccn3)ccn2)cc1`, inhibition 1.08%. Against it:
- COc1ccc(-c2cc(-c3c[nH]nc3-c3ccccn3)ccn2)cc1 — higher, 2.87%
- CCCN(CCS(C)(=O)=O)Cc1ccc(-c2ccc3ncnc(Nc4ccc(OCc5cccc(F)c5)c(Cl)c4)c3c2)o1 — higher, 3.3%
- FC(F)(F)c1cccc(-c2nn3ncccc3c2-c2ccnc(Nc3ccc4c(c3)OCCO4)n2)c1 — higher, 5.35%
- CCNC(=O)O[C@H]1CN[C@H](C#Cc2cc3ncnc(Nc4ccc(OCc5cccc(F)c5)c(Cl)c4)c3s2)C1 — higher, 5%
- COC(=O)Nc1nc2ccc(S(=O)(=O)c3ccc(NC(=O)Nc4cc(C(F)(F)F)ccc4F)cc3)cc2[nH]1 — lower, 0.67%
- CC(=O)Nc1cccc(C#Cc2cncnc2Nc2ccc(OCc3cccc(F)c3)c(Cl)c2)c1 — higher, 5.18%
- CCOc1ccc2c(-c3ccnc(Nc4cccc(C(F)(F)F)c4)n3)cnn2n1 — lower, 0.29%
- CC(=O)NCc1cccc(C#Cc2cncnc2Nc2ccc(OCc3cccc(F)c3)c(Cl)c2)c1 — lower, -0.41%
- Cc1cccc2c1NC(=O)/C2=N\Nc1ccc(S(N)(=O)=O)cc1 — higher, 6.53%
- COc1ccc(-c2nn3ncccc3c2-c2ccnc(Nc3ccc4c(c3)OCCO4)n2)cc1 — higher, 61.7%
- CCN(CC)S(=O)(=O)c1ccc(OC)c(Nc2ncc(-c3ccccc3)o2)c1 — higher, 13.6%
- COc1cccc(-c2c[nH]c3c(N/N=C/c4ccncc4)ncnc23)c1 — higher, 19.6%
- c1ccc(-c2nc3n(c2-c2ccc4c(c2)OCO4)CCC3)nc1 — lower, -1.27%
- COc1cccc(-n2ncc3c(N/N=C/c4ccc(F)cc4)ncnc32)c1 — higher, 5.46%
- Nc1ncc(-c2cccc(S(N)(=O)=O)c2)c2scc(-c3ccc(F)c(Cl)c3)c12 — higher, 50.5%
- Cc1ccc2c(-c3ccnc(Nc4ccccc4)n3)c(-c3ccc(F)cc3)nn2n1 — higher, 27.9%
- CS(=O)(=O)CCNCc1ccc(-c2ccc3ncnc(Nc4ccc(OCc5ccccc5)c(C(F)(F)F)c4)c3c2)o1 — lower, -2.89%
- NC(=O)c1sc(-n2cnc3ccc(C(F)(F)F)cc32)cc1OCc1ccccc1Br — lower, -0.61%
- CCn1c(-c2nonc2N)nc2ccccc21 — higher, 1.6%
- NS(=O)(=O)c1ccc(Nc2ncc(-c3ccccc3)o2)cc1 — higher, 52.5%
- COc1ccc2[nH]c3c4[nH]c5ccc(OC)cc5c4c4c(c3c2c1)C(=O)NC4=O — higher, 31.2%
- Nc1nc(-c2ccc(F)cc2)c(-c2ccc3ncccc3n2)s1 — higher, 2.66%
- COc1ccc(CNC(=O)c2ccc(-c3cc(-c4nnc(C)o4)ccc3C)cc2)cc1 — higher, 4.58%
- O=C(O[C@H]1CN[C@H](C#Cc2cc3ncnc(Nc4ccc(Cc5ccccc5)cc4)c3s2)C1)N1CCOCC1 — lower, -0.08%
- N#Cc1c(NC(=O)CN2CCOCC2)sc2c1CCCC2 — higher, 3.82%
- Cc1cccc(Nc2ncc(-c3ccccc3)o2)c1 — higher, 53%
- O=C(Nc1n[nH]c2cc(-c3ccc(F)cc3)ccc12)C1CC1 — lower, 0.08%
- COC(=O)c1sc(-n2cnc3cc(OC)c(OC)cc32)cc1OCc1ccccc1C(F)(F)F — higher, 2.01%
- Cc1ccc(O)cc1Nc1ccnc2cc(-c3ccccn3)ccc12 — higher, 41.2%
- CCc1nn2ncccc2c1-c1ccnc(NC2CC2)n1 — higher, 3.12%
- CCn1cc(-c2ccnc3[nH]ccc23)c(-c2cccc(NC(=O)Nc3ccc(OCc4ccccc4)cc3)c2)n1 — lower, -1.14%
- COc1cc2c(cc1Nc1nc(Nc3ccsc3C(N)=O)c3cc[nH]c3n1)N(C(=O)CN(C)C)CCC2(C)C — higher, 17.8%

Reference: ChEMBL document CHEMBL1961873, “Compounds: GSK PKIS; Assays: Nanosyn kinase panel” (2012)
